Rab9 prom act = activates the Rab9 promoter; Potency, µM (top dose mostly 9.22 µM), without a hit: at the highest dose activation, negative = inhibition, most hits filed as activators; Huh7 Rab9 promoter-luciferase reporter, luminescence, 24 h; AID 485297; 320,000 compounds, 2.8% hits; note: % of control where 0% means no effect; nearly all actives have a fitted effect of over 60% in size
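Rab9 promoter-driven luciferase in stably transfected Huh7 cells; 1500 cells/well rested 2 h, exposed to compound in DMSO for 24 h at 37 °C, 5% CO2. Luminescence read 10 min after adding luciferase reagent at ambient temperature.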
SMN2 splice up = increases expression of the SMN2 splice variant; AID 1458; Potency, µM (series often up to 46.1 µM), for inactives: at the top dose activity change, positive = activation, actives largely listed as activators; HEK293 SMN2-luciferase splicing reporter, luminescence, 30-36 h; 210,000 compounds, 2.8% hits; note: % of control where 0% means no effect; nearly all actives have a fitted effect of over 55% in size
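qHTS luciferase splicing reporter: luminescence rises when SMN2 exon 7 is included in transfected HEK293 cells. Compound exposure lasted 30-36 h at 37C, with 4.5 mM final sodium butyrate as control, followed by a ONE-Glo read.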
Luc counter = blocks Kinase-Glo luciferase, a counter-screen artifact. Q27757. Kinase-Glo luciferase, ATP luminescence, 8 min. Potency, µM (titrated, usually from 38.3 µM), for the others: at the top dose activity change, negative = inhibition, usual class: inhibitors. 200,000 compounds, 0.28% hits. AID 1379; note: % is set by controls: 0 for no effect and ±100 for the full control effect; nearly all actives have a fitted effect of over 60% in size
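Luminescence was the read-out, taken after 8-minute incubation at ambient temperature. Luciferase turned over luciferin with 10 uM ATP in imidazole pH 7.2 buffer containing KCl, MgCl2, Tween 20 and BSA.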
FLuc modulator = counter-screen for miR-21 project: firefly luciferase inhibitors or activators; purified FLuc, Km substrates, luminescence inhibition; Potency, µM (titrated, usually from 57.5 µM), for the others: at the top dose activity change, negative = inhibition, usual class: inhibitors; 360,000 compounds, 6.9% hits; AID 588342;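 note: plate controls were vehicle for no effect and reference inhibitor for full effect; nearly all actives have a fitted effect of over 55% in size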
Target sequence (P08659 whole entry, looked up): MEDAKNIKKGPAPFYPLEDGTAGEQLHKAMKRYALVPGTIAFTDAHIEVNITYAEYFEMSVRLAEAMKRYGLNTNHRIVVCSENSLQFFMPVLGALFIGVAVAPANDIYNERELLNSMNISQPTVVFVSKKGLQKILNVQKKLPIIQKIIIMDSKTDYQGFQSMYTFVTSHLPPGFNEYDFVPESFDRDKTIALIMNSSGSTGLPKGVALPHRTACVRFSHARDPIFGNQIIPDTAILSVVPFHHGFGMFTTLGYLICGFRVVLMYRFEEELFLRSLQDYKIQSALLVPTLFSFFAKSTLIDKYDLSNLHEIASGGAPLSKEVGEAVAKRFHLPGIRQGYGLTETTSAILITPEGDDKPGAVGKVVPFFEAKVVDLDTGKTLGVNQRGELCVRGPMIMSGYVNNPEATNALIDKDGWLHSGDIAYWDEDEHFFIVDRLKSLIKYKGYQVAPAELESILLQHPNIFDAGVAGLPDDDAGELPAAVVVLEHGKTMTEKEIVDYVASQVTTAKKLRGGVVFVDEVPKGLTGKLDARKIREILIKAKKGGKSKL
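Purified P. pyralis luciferase (10nM final) with 10uM D-luciferin and 10uM ATP (Km levels) in 50mM Tris acetate pH 7.5, 10mM Mg acetate, 0.01% Tween-20, 0.05% BSA; qHTS 6-point titration, ~60 µM downward; luminescence read.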
NPC1 prom act = activators of NPC1 promoter; Huh7 NPC1 promoter luciferase reporter, 24 h; 320,000 compounds, 2.4% hits; Potency, µM (series often up to 9.22 µM), without a hit: top-dose activation, actives largely listed as activators; note: % of control where 0% means no effect; nearly all actives have a fitted effect of over 60% in size
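Cells: Huh7 expressing luciferase under the NPC1 promoter, 1500/well. Seeded 2 h, compound added, incubated 24 h at 37 °C. Luciferase reagent, 10 min ambient, then luminescence.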
Numbers without * were called inactive; ? = inconclusive; . = no result given; [ ] = dose if it differs, or a comment. Only some compounds are listed: those with a hit (about 7.3% of all), similar ones and a draw of the others. Calls come from the whole dose curve; as a rule, active = well fitted curve in the direction sought with a large enough effect; inconclusive = small, poorly fitted or top-dose-only effect, or another doubt; inactive = no such curve, though single readings can be large; an effect the other way counts as inactive or inconclusive. Potency is the fitted concentration of half-maximal effect.

SMILES	Rab9 prom act	SMN2 splice up	Luc counter	FLuc modulator	NPC1 prom act
COc1ccc(NC(=O)C2CCCN(c3nnc(C)c4c(C)n(-c5ccccc5)nc34)C2)cc1Cl (stereo unspecified)	.	.	.	-12%	.
Cc1ccc(S(=O)(=O)N=Nc2c(O)[nH]c3cc(O)c(C(=O)O)cc23)cc1	.	-9%[9.22 µM]	-2%[7.66 µM]	.	.
O=C(O)c1ccccc1NCn1c(=S)sc2ccccc21	.	-9%[9.22 µM]	-6%[7.66 µM]	.	.
NC(=NCc1ccco1)NC(=O)c1ccc(Cl)cc1	?	.	.	17µM*	?
O=c1c2ccccc2nnn1COc1ccc(Cl)cc1Br	3.2µM*	?	0%	24µM*	?
O=C(/C=C/c1cccc(Cl)c1)c1nc2ccccc2[nH]1	1%	-100%	-15%	2.7µM*	-2%
CC(C)CO[C@H](c1ccc2c(c1)OCO2)[C@H](C)Br	.	-7%[9.22 µM]	-5%[7.66 µM]	.	.
COc1ccc(NC(=O)C2CCN(S(=O)(=O)c3c(C)nn(C)c3C)CC2)cc1	1%	.	.	-1%	-1%
CCCCc1ccc(NC(=O)Nc2cnccn2)cc1	24%	.	.	?	-8%
O=C1NN(c2ccccc2)C(=O)/C1=C\c1ccc(-c2cc([N+](=O)[O-])ccc2O)o1	-4%	.	-27%	15µM*	-3%
CC(C)(c1ccccc1)c1ccc(OCc2ccc(C(=O)O)o2)cc1	1.1µM*	.	.	27µM*	2.8µM*
NC(=O)N/N=C/c1sc(=O)n(-c2ccccc2)c1Cl	0%	.	.	?	11%
CCOc1ccc(NC(=O)Nc2cccc(C)n2)cc1	2.5µM*	28%	.	?	3.5µM*
O=C(NNC(=O)c1ccccc1Br)c1ccccc1Cl	28%	0%	-4%	-18%	-19%
COc1cc(OC)cc(C(=O)Nc2ccc(-c3nc4ccccc4s3)cc2C)c1	.	10%	.	-6%	.
Cc1ccc(C(=O)ONc2ccc(N=NC(=O)c3ccccc3O)cc2)cc1	?	-42%	-15%	12µM*	20%
C=CCNC(=O)c1c(Br)cnn1-c1ccc(C)cc1	2.5µM*	.	.	19µM*	2.5µM*
NNC(=O)c1ccc(COc2ccc3c(c2)CCC3)o1	4µM*	16µM*	0%	?	?
O=C(COC(=O)c1ccc(Br)o1)Nc1ncc([N+](=O)[O-])s1	22%	.	.	17µM*	17%
Cc1cc(C)n(CCc2nc(-c3cc4ccccc4o3)cs2)n1	21%	-36%	1%	17µM*	20%
COc1ccc(-c2cn3nc(N4CCC(C(=O)NCc5ccc(F)cc5)CC4)sc3n2)cc1	.	.	.	-1%	.
CCOc1ccccc1NC(=O)C(NCCc1ccc(OC)cc1)c1ccccc1 (stereo unspecified)	-4%	.	.	27µM*	1%
NS(=O)(=O)c1ccc(CCNC(=O)c2ccc3nc(CCc4ccccc4)oc3c2)cc1	.	.	.	3%	.
COc1cc(NC(=O)CCn2cnc3ccccc3c2=O)cc(OC)c1	.	.	.	-6%	.
Cn1cc(S(=O)(=O)c2ccc(Cl)cc2)c(=O)c2cc(F)c(N3CCCCCC3)cc21	.	.	.	-3%	.
COc1ccc(Cn2c(C(=O)O)c(CNC3CCC(C)CC3)c3ccc(C)cc32)cc1 (stereo unspecified)	.	.	.	-6%	.
CN(C)c1ccc(NC(=O)CN2CCc3ccccc3C2)cc1	?	.	.	24µM*	29%
COc1ccc(OCc2cc(C(=O)N3C[C@@H](C)O[C@@H](C)C3)no2)c(Cl)c1	24%	.	.	?	?
O=C(CCN1C(=O)/C(=C/c2ccccc2)SC1=S)NCCCN1CCOCC1	-5%	.	.	5%	-1%
O=C(CCCN1C(=O)/C(=C/c2ccccc2Cl)SC1=S)NNC(=O)c1ccncc1	-14%	.	.	15µM*	-13%

Screening results as filed in PubChem.
